Values joined by “and” are separate entries in the source; they are usually repeats but may differ in a detail not shown here. Identical values can stand only once. Out of some 16,000 compounds screened, about 4,000 (25%) were called active. Not shown: some 26% with an inconclusive outcome. Calls follow the shape of the dose curve; as a rule, active = well fitted curve in the direction sought with a large enough effect; inconclusive = small, poorly fitted or top-dose-only effect, or effect the other way; inactive = no such curve, though single readings can be large or run the other way. Only a sample is shown. Where a structure was tested more than once in an assay, its records may differ in their call.
target: Cytochrome P450 2C9 (Homo sapiens) (UniProt P11712); experiment: Cytochrome panel assay with activity outcomes; conditions: recombinant CYP, pro-luciferin dealkylation, luminescence, p450-cyp2c9; series mostly up to 57.1 µM; activity, negative = inhibition: at the top concentration
Sequence (P11712 whole entry, looked up): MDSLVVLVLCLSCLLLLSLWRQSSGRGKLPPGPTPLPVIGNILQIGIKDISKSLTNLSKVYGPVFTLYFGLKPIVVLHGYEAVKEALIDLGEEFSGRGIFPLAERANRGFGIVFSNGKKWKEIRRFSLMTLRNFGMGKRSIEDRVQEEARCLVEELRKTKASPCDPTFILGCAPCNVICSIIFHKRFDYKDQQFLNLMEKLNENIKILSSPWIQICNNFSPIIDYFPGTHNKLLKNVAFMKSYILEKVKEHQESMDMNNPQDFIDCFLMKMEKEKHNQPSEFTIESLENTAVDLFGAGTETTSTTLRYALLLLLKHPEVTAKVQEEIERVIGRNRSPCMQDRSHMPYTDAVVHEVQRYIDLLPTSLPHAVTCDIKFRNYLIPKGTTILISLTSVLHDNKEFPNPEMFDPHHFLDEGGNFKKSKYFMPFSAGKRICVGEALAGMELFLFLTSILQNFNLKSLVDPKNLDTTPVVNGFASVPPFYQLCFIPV
% is scaled to controls: 0 for no effect and ±100 for the full control effect.

| SMILES | activity, negative = inhibition | AC50 |
| --- | --- | --- |
| COc1ccc(CCNC(=O)c2ccc3c(=O)n(Cc4ccco4)c(=S)[nH]c3c2)cc1OC |  | 4.47 µM (active) |
| COc1ccccc1CN1CCCC2(CCN(C(=O)c3cnccn3)CC2)C1 | 13.5% (inactive) |  |
| C#CCCCO/N=C1/C[C@@H](O)[C@@H](O)[C@@H]2[C@@H]3C(=O)N(C[C@@H]4CCCO4)C(=O)[C@H]3CC[C@@H]12 | 16.1% [at 11.4 µM] (inactive) |  |
| CC(C)(C)N(NC(=O)Nc1ccccc1)C(=O)c1ccccc1Cl |  | 14.1 µM (active) |
| CCn1c2ccccc2c2cc(N=C3SC(CC(=O)Nc4ccccc4)C(=O)N3C)ccc21 (stereo not drawn) |  | 0.126 µM (active) |
| O=C(CC1CCCC1)Nc1ccc2c(c1)CCC2 | -31% (inactive) |  |
| COc1ccc(C(=O)Nc2scc(-c3ccc(Cl)cc3Cl)c2C(N)=O)cc1 |  | 0.631 µM (active) |
| COC1(OC)N=C(NC(=O)Nc2ccccc2)C2(C#N)C(c3ccccc3)C12C#N (stereo not drawn) |  | 12.6 µM (active) |
| COc1ccc2cc(C)c3nnc(SCC(=O)Nc4nc(-c5ccccc5)cs4)n3c2c1 |  | 2.82 µM (active) |
| N#Cc1c(-c2ccccc2)ccnc1Oc1ccccc1 |  | 7.08 µM (active) |
| C/C(=N/OC(=O)c1cccc(Cl)c1)c1nccs1 | -18.8% (inactive) |  |
| COc1ccc(NC(=O)N2CC[C@@]3(CCCN(S(C)(=O)=O)C3)C2)cc1 |  | inactive |
| Cn1cccc1C(=O)N1CCC2(CCN(Cc3ccccc3)CC2)CC1 | -9.53% (inactive) |  |
| O=C(Nc1cccc(C(F)(F)F)c1)N(Cc1ccc(Cl)cc1)CC(O)C(F)(F)F (stereo not drawn) |  | 8.91 µM (active) |
| COc1cccc(C(=O)Nc2ccc(NC(=O)c3ccco3)cn2)c1 |  | 14.1 µM (active) |
| COc1ccc2c(c1OC)C(=O)OC2[C@H]1c2c(cc3c(c2OC)OCO3)CCN1C (stereo partly drawn) |  | 5.01 µM (active) and 2.51 µM (active) |
| CCCn1c(-c2ccccc2)nc2c(=O)n(C)c(=O)[nH]c21 |  | 12.6 µM (active) |
| CCOC(=O)CSC1=C(C#N)C(c2sccc2C)C(C(C)=O)=C(C)N1 (stereo not drawn) |  | 1.78 µM (active) |
| CC1=NN(c2ccccc2)C(=O)[C@@H]1N=Nc1ccc(S(N)(=O)=O)cc1 | 3.33% [at 11.4 µM] (inactive) |  |
| O=C(c1ccccc1)c1c[nH]c(C(=O)NCc2cccnc2)c1 |  | 11.2 µM (active) |
| CCC(C)N1C(=O)S/C(=C/c2ccc(Sc3nc4ccccc4[nH]3)o2)C1=O (stereo not drawn) |  | 1.26 µM (active) |
| C=CCn1c(SCC(=O)Nc2c(C)n(C)n(-c3ccccc3)c2=O)nc2sc(C)c(-c3ccccc3)c2c1=O |  | 14.1 µM (active) |
| CN(C)S(=O)(=O)Nc1ccccn1 | 0.0893% [at 11.4 µM] (inactive) |  |
| OC[C@H]1NC[C@H](O)[C@@H](O)[C@H]1O | 22.1% (inactive) |  |

| SMILES | activity, negative = inhibition | AC50 |
| --- | --- | --- |
| c1ccc(-c2cccc(N3CCC4(CCNCC4)CC3)c2)cc1 | -3.68% (inactive) |  |
| O=C(O)c1ccccc1C(=O)NCc1ccc(F)cc1 | -12.1% (inactive) |  |
| CCOC(=O)c1cnc(N(C)C)nc1SC(=N)N | -5.38% [at 11.4 µM] (inactive) |  |
| CSc1nnc(-c2sccc2OCc2ccccc2)n1C |  | 17.8 µM (active) |
| Cc1ccc(OCC(=O)NNC(=O)CCC(=O)Nc2ccc(C)cc2C)cc1 | 33.9% (inactive) |  |
| O=C(Nc1ccc(-n2nncc2-c2ccco2)cc1)c1cc2ccccc2oc1=O |  | 2.24 µM (active) |
| CCCNS(=O)(=O)c1ccc(OCC(=O)OC)cc1 |  | 7.08 µM (active) |
| CC(C)[C@@H](OCc1ccccc1)[C@H](C)/C=N\OC[C@@H](O)[C@@H]1O[C@@H]2OC(C)(C)O[C@@H]2[C@H]1O | -22.1% [at 11.4 µM] (inactive) |  |
| COCCn1c(=O)c(-c2cccc(C#N)c2)nc2cnc(Oc3ccccc3)nc21 |  | 7.94 µM (active) |
| CC(=O)NCCNc1ccnc(-c2ccccc2C)n1 | 7.25% [at 2.29 µM] (inactive) |  |
| C1=C(CN2CCOCC2)COc2c1cccc2OC[C@@H]1CNCCO1 | 13.9% (inactive) |  |
| O=C(c1cccc(F)c1)N1CCC2(CC1)CN(c1ccc(-c3ccccc3)cc1)C2 | -14% (inactive) |  |
| CN1CCN(c2cc(-c3ccccc3C(F)(F)F)ncn2)CC1 | 4.29% [at 2.29 µM] (inactive) |  |
| CCOc1cc(/C=N/NC(=O)CNc2cccc(C)c2)ccc1OC(=O)c1ccccc1 |  | 5.01 µM (active) |
| CC(C)C(=O)NCCn1ccc2ccccc21 | -28.7% (inactive) |  |
| O=c1cc(CSc2ccccc2)[nH]c(=S)[nH]1 | -6.77% (inactive) |  |
| Cc1ccccc1-c1cncnc1NC1CCNCC1 | 1.54% [at 2.29 µM] (inactive) |  |
| O=C(N/C(=C/c1ccc(Br)cc1)c1nc2ccccc2[nH]1)c1ccco1 | -21.8% (inactive) |  |
| O=C(N/N=C\c1cccc(O)c1)c1ccncc1 | 1.23% [at 11.4 µM] (inactive) |  |
| Cc1ccc(-c2csc(C(C#N)=C3CCCC3)n2)cc1 |  | 11.2 µM (active) |
| COc1ccc(NC(=O)c2ccc(-c3ccc(-c4noc(C)n4)cc3C)cc2)cc1N1CCN(C)CC1 |  | inactive and 7.94 µM (active) |
| Cc1cccc(NC2=NC(=S)N(c3ccc(C(=O)O)cc3)C23CCCCC3)c1 |  | 25.1 µM (active) |
| Cc1ccc(Cc2c(C)nc3nc(SCC(=O)NCc4ccco4)nn3c2C)cc1 |  | 10 µM (active) |
| COc1cc2c(cc1C(F)(F)F)N(C(=O)Nc1cc(F)cc(-c3cccnc3)c1)CC2 |  | 0.794 µM (active) |

| SMILES | activity, negative = inhibition | AC50 |
| --- | --- | --- |
| COC(=O)[C@@]1(Cc2ccccc2)[C@H]2c3cc(C(=O)N4CCCC4)n(Cc4nc5ccccc5[nH]4)c3C[C@H]2CN1C(=O)c1ccccc1 |  | 1 µM (active) |
| CCOc1cc(CC(=O)N[C@@H](CC(C)C)c2ccccc2N2CCCCC2)ccc1C(=O)O | -5.99% [at 25.6 µM] (inactive) |  |
| c1ccc2c(NCCN3CCOCC3)nc(-c3ccoc3)nc2c1 | -0.137% [at 2.29 µM] (inactive) |  |
| COC(=O)N1CCC2(CC1)CCN(c1ccccc1)CC2 | -2.09% (inactive) |  |
| CC(C)=NO[C@@H](C)c1cn([C@@H]2COC[C@@H]2O)nn1 | 11.5% [at 11.4 µM] (inactive) |  |
| COc1ccc(-n2cnc3sc(-c4ccccc4)cc3c2=O)cc1 | -26.2% (inactive) |  |
| Cc1ccc(/C=C2\SC(=S)N(CCCC(=O)Nc3ccccn3)C2=O)cc1 |  | 5.01 µM (active) |
| O=C(C(Cc1ccccc1)N1C(=O)C2C3CCC(C3)C2C1=O)N1CCCCC1 (stereo not drawn) | -7.9% (inactive) |  |
| CN1CCN(c2ncnc3ccc(-c4ccc(C(=O)N(C)C)cc4)cc23)CC1 | 17.4% [at 2.29 µM] (inactive) |  |
| Cc1nn(CC(=O)NCCN2CCOCC2)c(C)c1[N+](=O)[O-] | 10.2% (inactive) |  |
| Cc1ccccc1-c1nc(NCc2cccnc2)c2ccccc2n1 | 9.82% [at 2.29 µM] (inactive) |  |
| CCC(NC(=O)C1(C)CC1(Br)Br)c1ccc(C)cc1 (stereo not drawn) |  | 5.01 µM (active) |
| COc1ccc(-c2nc(N)c3ncn([C@H]4O[C@@H](CO)[C@@H](O)[C@@H]4O)c3n2)cc1 | 8.82% [at 11.4 µM] (inactive) |  |
| O=C(Cc1ccccc1)N/N=C\c1ccc(Br)o1 |  | 12.6 µM (active) |
| CCCC1S/C(=N/N=C/c2ccc(OC)cc2)N(Cc2ccc(OC)cc2)C1=O (stereo not drawn) |  | 15.8 µM (active) |
| CC[n+]1c(P(=O)([O-])c2ccccc2)[nH]c2ccccc21 | -26.6% (inactive) |  |
| CSc1c(-c2ccccc2)nc2ccc(Cl)cc2c1C(=O)O |  | 0.794 µM (active) |
| Cn1c(C[C@@H](O)c2nc3ccccc3n2C)nc2ccccc21 | 5.4% [at 11.4 µM] (inactive) |  |
| CCC/C=C(\CCC)C(NS(=O)(=O)CC12CCC(CC1=O)C2(C)C)c1ccc(C(=O)OC)cc1 (stereo not drawn) |  | 15.8 µM (active) |
| CCNc1nc(Sc2ccc(C)cc2)cc(C(F)(F)F)n1 |  | 25.1 µM (active) |
| COc1ccc(C(=O)N2CCC[C@@]3(CCN(C(=O)Nc4ccccc4)C3)C2)cc1 | -9.88% (inactive) |  |
| Cc1cc(C(C)(C)CC(C)(C)C)ccc1OCCOCC[N+](C)(C)Cc1ccccc1 | -13.2% [at 25.6 µM] (inactive) |  |
| CCn1c2ccccc2c2cc(NS(=O)(=O)c3ccccc3C)ccc21 |  | 0.891 µM (active) |
| Cc1c(Br)c([N+](=O)[O-])nn1CC(=O)NCc1cccs1 | -30.1% (inactive) |  |

| SMILES | activity, negative = inhibition | AC50 |
| --- | --- | --- |
| CC(C)(C)CNCCO | 3.65% [at 11.4 µM] (inactive) |  |
| CC(=O)c1cccc(NC=C2C(=O)OC3(CCCCC3)OC2=O)c1 | -14% (inactive) |  |
| Cc1oc2c(C)c(O)ccc2c(=O)c1-c1ccc2ccccc2n1 | -13.7% (inactive) |  |
| OC[C@@H](O)COc1cccc2ccccc12 |  | inactive |
| Oc1cc(O)c2c(c1)O[C@H](c1ccc(O)c(O)c1)[C@@H](O)[C@@H]2c1c(O)cc(O)c2c1O[C@@H](c1ccc(O)c(O)c1)[C@H](O)C2 | -22.1% [at 11.4 µM] (inactive) |  |
| CCSc1nnc(NC(=O)COc2ccc3ccccc3c2)s1 |  | 0.224 µM (active) |
| Cc1cc2c(nc1C)CCCN2C[C@H](O)CN1CCCc2nc(-c3ccc(Br)cc3)ccc21 |  | 2.51 µM (active) |
| c1cncc(-c2nc(N3CCNCC3)c3ccccc3n2)c1 | -1.35% [at 2.29 µM] (inactive) |  |
| COc1ccc(NC(=O)N2CCCC3(CCN(C(=O)c4c(C)noc4C)CC3)C2)cc1 | 16.1% (inactive) |  |
| CCn1c(N)nc2ccccc21 | -20% (inactive) |  |
| CCOc1cc(/C=C2/C(=O)N(c3ccccc3)N=C2C)ccc1OC(=O)c1ccco1 |  | 0.631 µM (active) |
| Cc1ccc(-c2csc3ncnc(NCCN4CCOCC4)c23)cc1 |  | 14.1 µM (active) |
| CC[N+](C)(CC)CCOC(=O)C1c2ccccc2Oc2ccccc21 | 9.19% [at 25.6 µM] (inactive) |  |
| Cc1cc(C)c(C(N)=O)c(NC(=O)Nc2ccccc2)n1 | -13.2% (inactive) |  |
| CCNc1ncc2nc(-c3ccc(F)cc3)c(=O)n(CCC#N)c2n1 | 21.5% (inactive) |  |
| Cc1noc(C)c1-c1nc(N2CCN(C)CC2)c2ccccc2n1 | 1.84% [at 2.29 µM] (inactive) |  |
| O=S(=O)(O)CCCc1cccc2ccccc12 | -3.26% [at 11.4 µM] (inactive) |  |
| CC(NC(=O)c1cccc(F)c1)C(c1cccs1)N1CCN(C)CC1 (stereo not drawn) |  | inactive |
| COCC(=O)Nc1c(I)c(C(=O)NC[C@@H](O)CO)c(I)c(C(=O)N(C)C[C@@H](O)CO)c1I | -13.9% [at 25.6 µM] (inactive) |  |
| Cc1ccc(C(=N)c2ccccc2Cc2cccc3ccccc23)c2ccccc12 | 5.86% [at 11.4 µM] (inactive) |  |
| COc1ccc(CCCC(=O)NC2CCCCC2)cc1 |  | 10 µM (active) |

Source: PubChem BioAssay AID1851 (National Center for Advancing Translational Sciences (NCATS), 2009)
